This is an account of results in PubChem BioAssay (EPA / NIEHS).

Each structure is given as a SMILES string. Several values for one entry are separate records, joined by “and”; a condition that tells them apart may be missing. Equal values may be shown once. Some structures have more than one record in an assay (separate samples or runs), and their calls can disagree. Activity calls are given as the source filed them. The calls were made as follows: active = hit-call score of the fitted dose curve at least 0.9, where 1 is the maximum; inactive = score below 0.9.

This assay can be described thus: ATG_TAL_CIS: Attagene CIS-FACTORIAL HepG2 Assay for human TAL Basal Promoter (AID 2282966). The note with it: HepG2 Attagene cis-factorial TAL promoter reporter; actives raise or lower the signal. Here is the method: ATG_CIS is a cell-based, multiplexed-readout assay that uses HepG2, a human liver cell line, with measurements taken at 24 hours after chemical dosing in a 24-well plate.ATG_TAL_CIS is one of 52 assay component(s) measured or calculated from the ATG_CIS assay. It is designed to make measurements of mRNA induction, a form of inducible reporter, as detected with fluorescence intensity signals by Reverse transcription polymerase chain reaction (RT-PCR) and Capillary electrophoresis technology.Data from the assay component ATG_TAL_CIS was analyzed into 1 assay endpoint. This assay endpoint, ATG_TAL_CIS, was analyzed with bidirectional fitting relative to DMSO as the negative control and baseline of activity. Using a type of inducible reporter, measures of mRNA for gain or loss-of-signal activity can be used to understand the background control at the transcription factor-level as they relate to the gene . Furthermore, this assay endpoint can be referred to as a secondary readout, because this assay has produced multiple assay endpoints where this one serves a background control function. To generalize the intended target to other relatable targets, this assay endpoint is annotated to the background measurement intended target family, where the subfamily is internal marker.
Human liver HepG2 cells are transiently transfected with multiple reporter transcription units (MRTUs) in 6-well plates using FuGene 6 reagent (Roche; 3 ml FuGene/1 mg DNA). The MRTU constructs are regulated by a cis-regulating element (promoter). […] A major difference between the CIS and TRANS system is that in CIS activities of endogenous TFs are measured, whereas the TRANS assay evaluates changes in activities of exogenous, chimeric NR-Gal4 proteins. […] At the end of 24 hour incubation, total RNA was isolated using TriZol reagent (Invitrogen). The isolated RNA is then reverse-transcribed using oligo(dT) primer and Mo-MLV reverse transcriptase (Invitrogen) with DNAse I (Ambion) treatment for 30 min. The one-tenth of the produced cDNA was amplified by PCR using Taq DNA polymerase (Invitrogen) and two reporter sequence-specific primers. The PCR products were fluorescently labeled by primer extension with 6-arboxyfluorescein (6-FAM) 5'-labeled reporter sequence-specific primer (2 min at 95 C, 20 s at 68 C and 10 min at 72 C) and these products were digested with 5U of HpaI (New England Biolabs) for 2h at 37 C. The fragments were purified using Qiaquick PCR columns (Qiagen), analyzed on an ABI 3130xL genetic analyzer (Applied Biosystems) with peak positions identified by using a set of X-rhodamine (ROX)-labeled MapMarker1000 molecular weight standards (BioVentures). The raw capillary electrophoresis data was processed using Attagraph software (Attagene).
For `CCC(CC)CO`, the call was inactive.
In the case of `NC(N)=NC(N)=NCCc1ccccc1`, the molecule was classed as inactive.
The same measure, in the same setting: then `CC(=O)c1cccnc1`, with “inactive”.
Still for that read-out and setting: then `CCCCCCCCCCOC(=O)c1ccccc1C(=O)OCCCCCCCC`, with “inactive”; and `C[C@]12CC[C@@H]3c4ccc(O)cc4CC[C@H]3[C@@H]1CC[C@@H]2O`, with “inactive”.
The same measure, in the same setting: then `CC(C)(O)CCc1ccccc1`, with “inactive”.
Turning to `CC1=CCC(C(C)(C)O)CC1` (stereo not given), the outcome was inactive.
As to `CC(=O)Nc1cc(S(=O)(=O)O)cc2cc(S(=O)(=O)O)c(N=Nc3ccccc3)c(O)c12`, the call was inactive.
The same measure, in the same setting: as for `CC(C)(C)c1cccc(O)c1`, the entry is “inactive”; as for `C=CC(O)CCCCC` (stereo not given), “inactive”.
The same measure, in the same setting: then `Cc1ccc(C(C)(C)O)cc1`, with “inactive”; and `CCC(=O)OC(C)(C)C1CC=C(C)CC1` (stereo not given), with “inactive”.
For orientation: AC50 means the concentration giving half of the maximal activity seen. For the molecule `O=C(c1ccc(OCCN2CCCCC2)cc1)c1c(-c2ccc(O)cc2)sc2cc(O)ccc12`, the molecule was classed as inactive; the AC50 was 20.4 µM (active) and 11.1 µM (active).
For `CC(=O)c1ccc(C)cc1`, the outcome was inactive.
On the same count and under the same terms, as for `CCCCCCC(C)O` (stereo not given), the entry is “inactive”.
Same read-out and setting: as for `CCCCCCCCCCCCS`, the entry is “inactive”; as for `COc1ccc(N)c(C)c1`, “inactive”; as for `O=Cc1ccccc1O`, “inactive”.
On the same count and under the same terms, then `OCCCO`, with “inactive”; and `CC(C)CCCC(C)(C)O`, with “inactive”; and `CCCCOCC(C)OCC(C)O` (stereo not given), with “inactive”.
As to `CC1(C)[C@H](C=C(Cl)Cl)[C@H]1C(=O)OCc1cccc(Oc2ccccc2)c1`, the outcome was inactive.
Still for that read-out and setting: as for `CN(C)C`, the entry is “inactive”; as for `CCCCCCCCCCCCCC(=O)OCC`, “inactive”.
On the same count and under the same terms, then `CCCCC1CCCCC(=O)O1` (stereo not given), with “inactive”.
As for `CCOC(=O)C=Cc1ccccc1`, the molecule was called inactive.
Regarding `CC/C=C\CCCCO`, the molecule was classed as inactive.
As to `N#CCCCC(C#N)CCC#N` (stereo not given), the molecule was called inactive.
As to `C=COCC1CCC(COC=C)CC1` (stereo not given), the molecule was called inactive.
Still for that read-out and setting: then `NC(=O)NC(N)=O`, with “inactive”.
For `CN1CCc2cccc3c2[C@H]1Cc1ccc(O)c(O)c1-3`, the AC50 is 8.44 µM (active).
In the case of `CC(=O)CCC(=O)O`, the result was inactive.
Take `CCOC(=O)CCCCCCCCC(=O)OCC`: the call was inactive.
On the same count and under the same terms, then `CC(=O)c1ccc2ccccc2c1`, with “inactive”; and `NNC(=O)OCc1ccccc1`, with “inactive”.
Consider `O=C(O)CS`, for which the outcome was inactive.
As to `CCCCCCCC1CCCC1=O` (stereo not given), the call was inactive.
On the same count and under the same terms, as for `C=CC(C)CCCC(C)(C)O` (stereo not given), the entry is “inactive”; as for `C[C@H](CCC(=O)O)[C@H]1CC[C@H]2[C@@H]3CC[C@@H]4C[C@H](O)CC[C@]4(C)[C@H]3CC[C@]12C`, “inactive”.
